D3 antag – blocks the human D3 dopamine receptor. P35462. D3R cells, DiscoveRx beta-arrestin luminescence, antagonist mode; hits give low values. max response, negative = inhibition, %. 360,000 tested, 2.5% active; in the data active means max response below about -50%; inconclusive means no clear call, values can overlap the other calls; further: on the % scale 0 is the no-effect control and ±100 the full control effect
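Cells plated overnight at 1500 cells/well, then exposed to library compounds with dopamine controls for 90 minutes at 37 degrees C. DiscoveRx reagent added for 30–60 minutes at room temperature; luminescence read, quantitative HTS format.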
TSHR antagonist – blocks TSH signaling through the human TSH receptor; 330,000 tested, 0.2% active; TSHR-expressing cells, TSH-stimulated cAMP HTRF, 2 h; hits give low values; AID 504810; activity change, negative = inhibition, % at 11.5 µM;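 active means activity change below a set negative limit, meaning inhibition stronger than a set level, cut at about -70% in these data; inconclusive means activity change between two set negative limits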; further: on the % scale 0 is the no-effect control and ±100 the full control effect
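Antagonism was scored as loss of TSH-driven cAMP in TSHR cells, stimulated with 4nM TSH (EC80) for 2 hours at 37 deg C and detected by homogeneous HTRF competition immunoassay.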
D3 ag – agonists of human D3 dopamine receptor | D3R DiscoveRx beta-arrestin cells, luminescence, 90 min | max activation, % | 410,000 tested, 0.58% active; in the data active means max activation above about 30%; further: 0% is about no effect
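Agonist-mode cell screen: cells plated at 1500/well and incubated overnight at 37 °C, then exposed to library compounds for 90 min at 37 °C. Detection reagent was added for 30–60 min at room temperature, and luminescence was read.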
B2AR arrestin – beta2AR (human) beta-arrestin recruitment activity; P07550; beta-arrestin recruitment to beta2AR, cell-based reporter; Potency, µM (doses to about 46.1 µM), without a hit: top-dose activation, usual class: activators; 330,000 tested, 0.02% active; active means well fitted activation curve with a large enough effect; inconclusive means small, poorly fitted or top-dose-only effect;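 further: potency means the concentration at half of the fitted maximal effect; 0% = DMSO controls and full agonism = EC100 isoproterenol or metaproterenol; nearly all actives have a fitted effect of over 65% in size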
Target sequence (P07550 whole entry, looked up): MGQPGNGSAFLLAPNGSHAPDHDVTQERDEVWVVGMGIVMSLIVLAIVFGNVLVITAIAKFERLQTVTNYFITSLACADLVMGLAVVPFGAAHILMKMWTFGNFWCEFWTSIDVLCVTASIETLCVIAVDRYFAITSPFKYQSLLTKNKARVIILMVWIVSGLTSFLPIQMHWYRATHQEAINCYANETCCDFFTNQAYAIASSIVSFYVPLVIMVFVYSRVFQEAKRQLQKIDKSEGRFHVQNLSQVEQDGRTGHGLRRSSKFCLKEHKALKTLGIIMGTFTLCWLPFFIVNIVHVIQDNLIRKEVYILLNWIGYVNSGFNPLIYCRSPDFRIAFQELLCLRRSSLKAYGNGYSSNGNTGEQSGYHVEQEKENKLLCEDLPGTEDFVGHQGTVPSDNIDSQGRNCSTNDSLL
Active calls of the source: *; ? = inconclusive; . = not tested or not shown; ! = not active in a repeat. This is a sample that favours compounds with a hit; in the whole collection about 2.9% have one here.

SMILES	D3 antag	TSHR antagonist	D3 ag	B2AR arrestin
Cc1ccc(C(C)C)c(OCCCN(C)Cc2ccccc2)c1	-61*	22	-14	-1%
COc1ccc(-c2csc(NC(=O)C3=NN(c4ccccc4)C(=O)CC3)n2)cc1	103	-78*	27	-1%
CCCN1CCN(CCCNC(=S)Nc2ccc3nc(N4CCN(CC)CC4)cc(C)c3c2)CC1	?	-2	-18	-1%
COc1cc(OC)c(OC)cc1CNC(=O)c1ccc(COc2ccccc2)cc1	4	-11	31*	-1%
Cc1ccc(S(=O)(=O)NCc2ccc(C(=O)NCCN(Cc3ccccc3)C(C)C)cc2)cc1	-79*	6	-19	0%
COc1ccccc1N1CCN(CCCC(=O)c2ccc(F)cc2)CC1	-98*	-7	-88	1%
C=CCNC(=S)NNC(=O)c1cccn(Cc2ccc(Cl)cc2)c1=O	-67*	2	-4	1%
Cc1ccc(CNC(=O)c2nc(S(=O)(=O)Cc3ccc(C)cc3)ncc2Cl)cc1	.	.	-19	.
Clc1ccc(-c2csc(NNC3=NCCCCC3)n2)cc1	-78*	9	-1	0%
C[C@H](CO)N1C[C@H](C)[C@@H](CN(C)C(=O)Nc2ccccc2)Oc2ccc(NS(=O)(=O)c3ccc(F)cc3)cc2C1=O	13	-6	37*	0%
O=C(NC1CCS(=O)(=O)C1)C1C2CC3CC(C2)CC1C3 (stereo not given)	-11	-9	-5	0%
CCOC(=O)Cc1ccc(Nc2nc(NC)nc3ccsc23)cc1	-78*	.	-23	.
OC1(c2ccc3c(c2)OCO3)CCN(Cc2ccc(F)cc2)CC1	-99*	-1	-14	3%
Cc1nnc(N=c2ssnc2Cl)o1	-83*	-7	-86	-3%
CC(C)C[C@@H](CNCC(=O)[C@H](C)NC(=O)c1[nH]cnc1C(=O)N[C@@H](C)CN)NC(=O)c1nc[nH]c1C(=O)N[C@@H](CC(=O)O)C(=O)O	-12	.	32*	.
O=C(Cc1ccccc1)Nc1ccccc1N1CCOCC1	-52*	-7	5	0%
COc1ccc(C(=O)N/C(=C\c2ccc(Cl)cc2)C(=O)NCc2ccncc2)cc1	-4	.	0	.
CC(C)(C)c1ccc2oc(=O)cc(-c3cccc(-c4ccc(C(F)(F)F)cc4)c3)c2c1	10	-5	-1	0%
Cc1ccc(NC(=S)N/N=C/c2cccn2Cc2ccccc2F)cc1	-53*	3	8	-1%
Cc1c(C(=O)Nc2ccc(S(=O)(=O)N(C)C3CCN(C)CC3)cc2)oc2ccccc12	-19	-2	-20	0%
Cc1ccc2oc(=O)n(CCNC(=O)Nc3ccc(C)c(F)c3)c2c1	.	.	2	.
O=C(/C=C/c1cccc(Cl)c1)c1nc2ccccc2[nH]1	-56*	-4	-6	-1%
O=C(Nc1cc(C(F)(F)F)ccc1N1CCOCC1)C1=NN(c2ccccc2)C(=O)CC1	1	-1	-1	0%
CCOc1ccc(OCC(=O)Nc2nnc3n2CCS3)cc1	.	.	-11	.
COc1ccc(OC)c(CNC(=O)c2ccc(-c3nc(CSc4ccccc4)c(C)o3)cc2)c1	.	.	-22	.
SMILES	D3 antag	TSHR antagonist	D3 ag	B2AR arrestin
COc1ccc(S(=O)(=O)NCc2cccn2Cc2cccc(C)c2)cc1OC	.	.	3	.
O=C(C1CC1)N1CCN(c2ccnc3cc(Cl)ccc23)CC1	-68*	-15	2	0%
O=C(/C=C/NNC(=O)c1ccccc1)c1ccccc1	-53*	-7	-12	4%
Cc1cc(C2CCCCC2)n(O)c(=O)c1	45	-3	46*!	14%
CN(C)S(=O)(=O)c1cc(NC(=O)CN2CCN(c3ccc(O)cc3)CC2)ccc1Cl	14	-9	26	0%
N#C/C(=C/c1cn(Cc2ccc(F)cc2)c2ccccc12)C(=O)Nc1cccc(Cl)c1	.	.	0	.
O=C(CN1CCN(c2ccc(O)cc2)CC1)Nc1ccc(S(=O)(=O)N2CCCC2)cc1	9	-10	98*	0%
CC(=O)Nc1ccc(NC(=O)c2nc(S(=O)(=O)Cc3ccc(F)cc3)ncc2Cl)cc1	.	.	-24	.
COc1ccc2[nH]c(=O)cc(C(=O)O)c2c1	2	9	-1	0%
CC1=C(c2ccc(C)cc2)S(=O)(=O)N(Cc2ccc(C(=O)Nc3ccc(C)c(F)c3)cc2)C1=O	.	.	-11	.
O=C(NC(c1ccc(Cl)cc1)c1cnccn1)C1CCN(Cc2ccc(Oc3ccccc3)cc2)CC1 (stereo not given)	?	.	-12	.
CC(Oc1ccc(Br)cc1)C(=O)N(Cc1ccccc1)c1c(N)n(Cc2ccccc2)c(=O)[nH]c1=O (stereo not given)	-61*	.	-5	.
CC(=O)c1ccc2c(c1)N(CCCN(C)C)c1ccccc1S2	-108*	.	-96	.
CCOC(=O)N1CCc2c(sc(NCc3sccc3C)c2C(=O)Nc2ccccc2OCC)C1	.	.	4	.
Cc1ccc(C(=O)c2cn(CC(=O)NC3CCCCC3)c3nc(C)ccc3c2=O)cc1	.	.	2	.
CC(C)(C)NC(=O)COC(=O)c1c2c(nc3ccccc13)CCC2	44	-1	14	0%
O=S(=O)(Nc1ccc(N=Nc2ccccc2)cc1)c1ccccc1	-52*	-9	-12	4%
COCCNC(=O)CCn1c(=O)c2cc(OC)c(OC)cc2n(CC(=O)Nc2ccc(F)c(Cl)c2)c1=O	.	.	-3	.
CC(CN1CCCC1)OC(=O)c1ccc(Cl)cc1 (stereo not given)	-54*	7	-25	0%
COc1ccccc1C(=O)N1CCN=C1c1ccccc1	-9	21	34*	0%
CCOc1ccc(S(=O)(=O)N2CCN(c3cc(Cl)ccc3Cl)CC2)c2ccccc12	.	.	5	.
CCc1nc(C)c(-c2ccccc2)c(=O)[nH]1	-94*	9	-7	0%
CN(C(=O)c1cccc(NC(=O)Cc2cccc([N+](=O)[O-])c2)c1)C1CCCC1	-75*	-11	-19	0%
COC(=O)c1[nH]c2cc(OC)ccc2c1NC(=O)CCN1CCN(c2cccc(C)c2C)CC1	-80*	2	-3	8%
O=C(N/N=C/C=C\c1ccccc1[N+](=O)[O-])c1cccs1	-64*	-2	-16	0%
CC(C)c1ccc(S(=O)(=O)c2cn(CC(=O)Nc3ccc(F)cc3)c3ccccc3c2=O)cc1	.	.	6	.
c1ccc(CNc2ncnc3ccccc23)cc1	22	-24	33*!	0%
CCCCOC(=O)c1ccc(OC(=O)c2sc3ncn(Cc4cccc(F)c4)c(=O)c3c2C)cc1	.	.	3	.
COc1ccc(Oc2ncc(CN3CCN(c4ccccc4)CC3)s2)cc1	0	-12	35*	-1%
CCOC(=O)c1ccc(NC(=O)CCc2c(C)n(CC)c3cc(-c4ccccc4OC)nn3c2=O)cc1	.	.	0	.

Screens deposited in PubChem by National Center for Advancing Translational Sciences (NCATS).
